# Measured values: PubChem BioAssay
# Calls of active or inactive are those of the source.
# Columns and labels:
# [1] = binders of probe aFSTL3 on microarray, primary screen, stem cell growth factor project, biochemical, small-molecule microarray, fluorescence 635/667 (AID 1064); conditions: higher = more signal;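 note: measures binding of the biotinylated anti-FSTL3 antibody to printed compounds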
# [2] = binders from COS7 lysate, DM2A8 probe, primary screen, torsin A project, cell lysate, small-molecule microarray, fluorescence 635/667 (AID 1065); conditions: higher = more signal, COS7 lysate expressing mutant human TOR1A
# [3] = binders of probe aFGF2 on microarray, primary screen, stem cell growth factor project, biochemical, small-molecule microarray, fluorescence 635/667 (AID 1067); conditions: higher = more signal;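 note: measures binding of biotinylated aFGF2 protein to printed compounds on slides; z-score merges feature fluorescence and signal-to-noise across triplicate slides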
# [4] = binders of probe aFGF10 on microarray, primary screen, stem cell growth factor project, biochemical, small-molecule microarray, fluorescence 635/667 (AID 1071); conditions: higher = more signal;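 note: score merges 667 nm spot intensity and signal to noise from triplicate slides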
# [5] = molecular target: Neurogenic locus notch homolog protein 2 (Homo sapiens) (UniProt Q04721); assay: Notch2 binders on small-molecule microarrays, primary screen, biochemical, small-molecule microarray, 635 nm fluorescence, stem cell growth factors (AID 1073); conditions: Notch2 binding, higher = more signal
# [6] = molecular target: Pro-neuregulin-1, membrane-bound isoform (Homo sapiens) (UniProt Q02297); assay: NRG1 binders on small-molecule microarrays, primary screen, psychiatric disease protein project, biochemical, small-molecule microarray, fluorescence 635/667 (AID 1075); conditions: NRG1 binding, 635 nm fluorescence, higher = more signal;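 note: score combines 667 nm spot fluorescence with signal to noise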
# [7] = tested on: Neuregulin-1 EGF-like domain; assay: binders of neuregulin-1 EGF-like domain, primary screen, biochemical, small-molecule microarray, 635 nm fluorescence (AID 1081); conditions: small-molecule microarray binding, higher = more signal;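 note: binding of the protein to compounds printed on small-molecule microarray slides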
# [8] = FRG1 promoter luciferase signal modulators, primary screen, FRG1 inhibition for FSHD, cell-based, C2C12 myotubes, firefly/Renilla luciferase, luminescence (AID 1084); conditions: higher = more signal, called active from +8 up or from −8 down
# [9] = binders of probe aFST on microarray, primary screen, stem cell growth factor project, biochemical, small-molecule microarray, fluorescence 635/667 (AID 1086); conditions: higher = more signal;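 note: score merges 667 nm fluorescence with signal-to-noise of each printed compound spot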
# [10] = binders of probe aHhip on microarray, primary screen, stem cell growth factor project, biochemical, small-molecule microarray, fluorescence 635/667 (AID 1087); conditions: higher = more signal;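 note: score merges spot fluorescence at 667nm with spot signal to noise ratio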
# Chain of Pro-neuregulin-1, membrane-bound isoform (Homo sapiens) (Q02297 whole entry, looked up, the tested form may be a part, canonical isoform): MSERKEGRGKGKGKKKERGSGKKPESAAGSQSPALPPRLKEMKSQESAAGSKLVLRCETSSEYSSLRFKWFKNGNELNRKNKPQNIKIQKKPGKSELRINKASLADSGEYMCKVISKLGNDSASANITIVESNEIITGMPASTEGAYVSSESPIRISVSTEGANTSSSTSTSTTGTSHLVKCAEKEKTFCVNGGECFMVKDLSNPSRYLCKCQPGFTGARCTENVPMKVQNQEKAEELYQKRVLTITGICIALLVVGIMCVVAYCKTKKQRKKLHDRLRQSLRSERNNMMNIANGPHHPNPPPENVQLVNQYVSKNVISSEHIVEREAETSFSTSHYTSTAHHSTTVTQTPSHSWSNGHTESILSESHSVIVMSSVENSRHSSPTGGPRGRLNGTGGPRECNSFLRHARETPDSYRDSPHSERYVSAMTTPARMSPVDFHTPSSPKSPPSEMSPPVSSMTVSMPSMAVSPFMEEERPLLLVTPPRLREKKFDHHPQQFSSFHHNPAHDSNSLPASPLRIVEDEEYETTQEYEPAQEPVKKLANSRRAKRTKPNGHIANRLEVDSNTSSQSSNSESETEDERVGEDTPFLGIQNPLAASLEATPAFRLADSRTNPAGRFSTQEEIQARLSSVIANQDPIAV
# Chain of Neurogenic locus notch homolog protein 2 (Homo sapiens) (Q04721 whole entry, looked up, canonical isoform): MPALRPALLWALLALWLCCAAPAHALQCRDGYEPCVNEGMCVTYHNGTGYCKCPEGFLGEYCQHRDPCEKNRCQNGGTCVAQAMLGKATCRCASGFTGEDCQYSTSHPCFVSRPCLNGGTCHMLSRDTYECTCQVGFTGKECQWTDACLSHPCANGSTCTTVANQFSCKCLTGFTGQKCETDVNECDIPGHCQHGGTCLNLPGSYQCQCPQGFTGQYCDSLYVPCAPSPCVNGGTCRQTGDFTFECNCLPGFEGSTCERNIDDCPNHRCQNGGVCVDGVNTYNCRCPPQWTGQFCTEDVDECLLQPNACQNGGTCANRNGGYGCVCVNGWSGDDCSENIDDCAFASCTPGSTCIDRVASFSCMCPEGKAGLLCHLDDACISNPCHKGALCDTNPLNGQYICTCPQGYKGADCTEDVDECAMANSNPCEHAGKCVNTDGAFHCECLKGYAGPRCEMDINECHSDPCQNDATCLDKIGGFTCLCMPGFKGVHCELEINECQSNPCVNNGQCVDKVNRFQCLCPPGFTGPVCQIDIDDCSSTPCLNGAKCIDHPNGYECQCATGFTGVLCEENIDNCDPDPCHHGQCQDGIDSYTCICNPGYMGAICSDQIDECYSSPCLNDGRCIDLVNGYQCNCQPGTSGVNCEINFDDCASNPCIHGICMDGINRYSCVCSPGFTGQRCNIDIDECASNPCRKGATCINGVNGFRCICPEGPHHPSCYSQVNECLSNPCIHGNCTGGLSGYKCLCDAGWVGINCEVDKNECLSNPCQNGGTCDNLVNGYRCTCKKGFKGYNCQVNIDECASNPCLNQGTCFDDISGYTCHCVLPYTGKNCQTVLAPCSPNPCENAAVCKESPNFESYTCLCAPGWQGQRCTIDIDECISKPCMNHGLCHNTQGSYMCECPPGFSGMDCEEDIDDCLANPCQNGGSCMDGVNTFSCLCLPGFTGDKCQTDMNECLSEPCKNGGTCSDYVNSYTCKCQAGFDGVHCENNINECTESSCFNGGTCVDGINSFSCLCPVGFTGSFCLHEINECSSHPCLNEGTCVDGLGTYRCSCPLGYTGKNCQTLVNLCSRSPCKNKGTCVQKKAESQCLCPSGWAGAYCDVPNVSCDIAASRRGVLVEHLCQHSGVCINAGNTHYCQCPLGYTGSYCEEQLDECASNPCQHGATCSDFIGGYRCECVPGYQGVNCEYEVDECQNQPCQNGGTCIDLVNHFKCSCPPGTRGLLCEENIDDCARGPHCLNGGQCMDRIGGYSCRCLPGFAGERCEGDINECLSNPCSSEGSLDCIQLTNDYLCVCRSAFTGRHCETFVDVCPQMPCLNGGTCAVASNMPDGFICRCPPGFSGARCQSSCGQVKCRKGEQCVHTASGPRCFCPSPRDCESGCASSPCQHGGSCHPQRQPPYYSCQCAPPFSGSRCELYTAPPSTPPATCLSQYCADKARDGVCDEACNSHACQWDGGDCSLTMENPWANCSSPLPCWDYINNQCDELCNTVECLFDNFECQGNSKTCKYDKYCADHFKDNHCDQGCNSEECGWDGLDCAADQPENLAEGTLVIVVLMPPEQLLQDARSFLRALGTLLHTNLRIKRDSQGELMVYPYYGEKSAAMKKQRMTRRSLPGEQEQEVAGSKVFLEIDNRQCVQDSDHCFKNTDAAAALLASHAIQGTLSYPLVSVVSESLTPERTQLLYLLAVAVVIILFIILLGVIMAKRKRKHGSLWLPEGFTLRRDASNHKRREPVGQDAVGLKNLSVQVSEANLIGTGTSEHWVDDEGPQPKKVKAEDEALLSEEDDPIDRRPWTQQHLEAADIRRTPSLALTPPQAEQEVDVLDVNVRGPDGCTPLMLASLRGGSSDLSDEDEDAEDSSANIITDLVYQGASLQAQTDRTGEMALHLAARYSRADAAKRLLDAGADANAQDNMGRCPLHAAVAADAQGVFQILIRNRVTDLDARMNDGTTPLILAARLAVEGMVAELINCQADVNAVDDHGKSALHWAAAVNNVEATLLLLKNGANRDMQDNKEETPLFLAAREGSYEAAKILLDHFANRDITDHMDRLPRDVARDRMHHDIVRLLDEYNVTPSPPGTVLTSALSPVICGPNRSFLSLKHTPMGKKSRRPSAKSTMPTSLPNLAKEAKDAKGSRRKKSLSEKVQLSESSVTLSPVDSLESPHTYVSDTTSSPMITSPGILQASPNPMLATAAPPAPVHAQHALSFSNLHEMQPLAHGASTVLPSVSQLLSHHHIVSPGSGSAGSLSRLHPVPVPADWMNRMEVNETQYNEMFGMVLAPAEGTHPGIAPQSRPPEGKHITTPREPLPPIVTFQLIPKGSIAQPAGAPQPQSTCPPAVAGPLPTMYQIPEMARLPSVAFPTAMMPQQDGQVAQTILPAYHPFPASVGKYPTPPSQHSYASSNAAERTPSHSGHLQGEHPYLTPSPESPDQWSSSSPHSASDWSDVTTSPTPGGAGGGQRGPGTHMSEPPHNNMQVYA
Compound,composite z-score [1],composite z-score [2],composite z-score [3],composite z-score [4],composite z-score [5],composite z-score [6],composite z-score [7],z-score [8],composite z-score [9],composite z-score [10]
CCCCC(O)C1C=CC2C(=O)N(C3CCCCC3)C(=O)C2N1Nc1ccc(OC)cc1 (stereo not given),-0.362,0.139,-0.0056,0.441,1.45,1.29,1.13,0.405 (inactive),0.583,0.107
COc1ccccc1CN1C(=O)c2ccccc2[C@@H](C(=O)NCCN2CCOCC2)[C@@H]1c1ccc(CO)cc1,0.109,-0.267,-0.0999,0.539,0.159,1.01,1.47,-2.69 (inactive),-0.2,-0.169
CC(C)(C)N1CC=CC23O[C@@H]4/C=C\CCCOC(=O)C4[C@H]2C(=O)N(CCO)[C@@H]3C1=O (stereo not given in full),0.29,-1.05,-0.045,0.588,-0.931,0.208,0.938,0.911 (inactive),-0.681,-0.236
COc1ccc(NN2C(C(O)c3ccc(OC)c(OCc4ccccc4)c3)C=CC3C(=O)N(C4CCCCC4)C(=O)C32)cc1 (stereo not given),0.243,-0.116,0.136,0.395,1.56,1.4,0.936,0.0498 (inactive),0.857,0.0749
CCOC(=O)C[C@H]1[C@H](OC(=O)c2ccc(-c3ccccc3)cc2)[C@@H](NC(=O)Cc2ccc(OC)cc2)c2cc(OCCCO)ccc2N1C(=O)c1ccc2ccccc2n1,-0.389,-0.188,0.0176,0.178,0.76,0.33,0.0896,0.817 (inactive),0.484,-0.0645
COC(=O)[C@@]1(Cc2ccc(OC)cc2)[C@H]2c3cc(C(=O)N(C)C)n(Cc4c(OC)[nH]cc(C)c4=O)c3C[C@H]2CN1C(=O)c1ccccc1,0.522,0.0954,-0.102,0.289,1.49,1.92,1.08,-1.04 (inactive),0.927,-0.444
COc1ccc([Si](C)(C)[C@@H]2[C@@H](CCn3cc([C@H](O)c4ccccc4)nn3)O[C@]3(C(=O)N(Cc4ccc(N5C(=O)c6cccc7cccc5c67)cc4)c4ccccc43)[C@H]2C)cc1,0.428,0.174,-0.162,-0.16,-0.574,0.569,0.594,-0.353 (inactive),-0.587,-0.199
COCCOC(=O)N1C(=O)[C@@]2(c3cc(C#CCC(C(=O)OC)C(=O)OC)ccc31)[C@H](c1ccccc1OCCO)N1[C@H](c3ccccc3)[C@H](c3ccccc3)OC(=O)[C@H]1[C@@H]2C(N)=O,-0.0037,0.532,0.0495,1.17,0.923,1.42,1.21,-0.885 (inactive),0.0716,0.107
